In all, about 310,000 compounds went through this assay and about 2,200 (0.71%) showed an effect of 50% or more. Effects have a minus sign here. The list comes from a sample in which strong results are over-represented; it also holds similar structures and randomly drawn compounds.
Each compound was assayed against human ether-à-go-go-related gene (hERG) potassium channel (human, UniProt Q12809) (assay: primary screen, population patch clamp on CHO cells stably expressing hERG; higher = less effect of the substance).
Chain of human ether-à-go-go-related gene (hERG) potassium channel (Q12809 whole entry, looked up): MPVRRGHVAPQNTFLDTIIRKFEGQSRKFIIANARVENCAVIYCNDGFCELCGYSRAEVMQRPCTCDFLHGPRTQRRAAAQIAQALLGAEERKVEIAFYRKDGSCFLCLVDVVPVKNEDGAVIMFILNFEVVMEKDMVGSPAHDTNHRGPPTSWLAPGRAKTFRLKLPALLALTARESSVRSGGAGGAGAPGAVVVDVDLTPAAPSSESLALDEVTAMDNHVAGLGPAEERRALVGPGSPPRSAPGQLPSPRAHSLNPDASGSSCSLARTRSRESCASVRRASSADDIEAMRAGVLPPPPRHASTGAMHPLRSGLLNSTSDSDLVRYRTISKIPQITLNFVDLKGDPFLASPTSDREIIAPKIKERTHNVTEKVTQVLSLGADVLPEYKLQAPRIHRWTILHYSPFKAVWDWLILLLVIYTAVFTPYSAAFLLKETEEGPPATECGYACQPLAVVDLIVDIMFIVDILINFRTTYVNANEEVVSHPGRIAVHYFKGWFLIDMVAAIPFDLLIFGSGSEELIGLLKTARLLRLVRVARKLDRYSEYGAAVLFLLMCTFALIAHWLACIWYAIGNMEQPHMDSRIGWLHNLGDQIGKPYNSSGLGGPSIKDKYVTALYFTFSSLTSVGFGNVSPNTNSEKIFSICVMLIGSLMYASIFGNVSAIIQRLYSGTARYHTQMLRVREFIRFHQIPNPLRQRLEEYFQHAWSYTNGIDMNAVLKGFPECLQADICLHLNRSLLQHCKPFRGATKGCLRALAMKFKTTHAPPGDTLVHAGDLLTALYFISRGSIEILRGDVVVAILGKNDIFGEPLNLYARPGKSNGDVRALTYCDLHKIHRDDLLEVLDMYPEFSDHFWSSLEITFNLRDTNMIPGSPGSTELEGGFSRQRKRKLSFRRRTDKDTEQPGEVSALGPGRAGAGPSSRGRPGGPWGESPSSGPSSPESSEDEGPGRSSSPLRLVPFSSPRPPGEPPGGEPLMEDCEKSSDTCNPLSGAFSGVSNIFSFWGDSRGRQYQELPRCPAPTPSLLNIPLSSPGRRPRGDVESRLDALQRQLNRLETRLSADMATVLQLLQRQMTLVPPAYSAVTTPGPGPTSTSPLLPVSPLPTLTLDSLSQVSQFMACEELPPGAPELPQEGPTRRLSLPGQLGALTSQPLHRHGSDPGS

Row | SMILES | hERG current change (%, negative = inhibition) at 1uM [%]
1 | COc1ccc(Nc2nc3ccccc3n2C)cc1 | 13.1
2 | CCc1ccc(C(C(=O)NC2CCCC2)N(Cc2cccnc2)C(=O)c2csnn2)cc1 (stereo not drawn) | 2.84
3 | CCc1cccc(NC(=O)C2CCCN(S(=O)(=O)c3ccc4[nH]c(=O)ccc4c3)C2)c1 (stereo not drawn) | -0.861
4 | O=C(c1cc(-c2ccc(Cl)cc2)n(-c2ccc(Cl)c(Cl)c2)n1)N1CCOCC1 | 5.69
5 | CCN(CC)CCN(C(=O)C1=COCCO1)c1nc2cc(C)cc(C)c2s1.Cl | -36.7
6 | CCN(CC)c1ccc(/C=C2\C(=O)NC(=S)N(C)C2=O)o1 | 7.14
7 | CCOc1ccc(CN(C)CCc2ccccn2)cc1.O=C(O)C(=O)O | -58.8
8 | Cc1cccc(NC(=O)Nc2c(C)n(C)n(-c3ccccc3)c2=O)c1 | 9.37
9 | CCOc1ccccc1CN1CCN(Cc2ccc(C)o2)CC1CCO (stereo not drawn) | -9.63
10 | Cl.N=c1n(CCN2CCCCC2)c2ccccc2n1CC(O)c1cccc(Br)c1 (stereo not drawn) | -41.7
11 | COc1cccc2sc(N(CCCN(C)C)C(=O)COc3ccc(Cl)cc3)nc12.Cl | -68.9
12 | CCn1cc(C2=NC(C)CO2)c2ccccc21 (stereo not drawn) | -0.637
13 | CCCCCCCCCCOC(=O)Cn1c(COc2cccc(C)c2)[n+](C)c2ccccc21.[Cl-] | -43.9
14 | COCCCn1c(=N)c(C(N)=S)cc2c(=O)n3cccc(C)c3nc21 | -70.3
15 | CC(Oc1ccc(Cl)cc1)C(=O)Nc1ccccc1C(=O)N1CCOCC1 (stereo not drawn) | -1.27
16 | O=C(O)Cc1ccc(O)c(F)c1 | 4.7
17 | Cc1ccc(C(=O)NCCN2C3=NC[C@@H](Cc4ccccc4)N3C[C@H]2Cc2ccc(O)cc2)cc1Br | -4.33
18 | CC(C)OC(=O)c1ccc(NC(=O)c2ccco2)cc1 | 6.19
19 | CC[n+]1ccccc1/C=C/Nc1ccccc1.[I-] | -5.67
20 | CCCCCc1cc(=O)oc2c(C(CCN3CCCCC3)c3cc(OC)c(OC)c(OC)c3)c(OC)cc(OC)c12 (stereo not drawn) | -10.6
21 | Cc1ccc(CN2CCN(Cc3cccc4c3OCO4)CC2CCO)cc1 (stereo not drawn) | -16.1
22 | Cc1ccsc1C(=O)C1CCCN(Cc2cccn2-c2ccccn2)C1 (stereo not drawn) | -81.7
23 | Nc1nccnc1C(=O)N/N=C/c1ccco1 | 13.2

Row | SMILES | hERG current change (%, negative = inhibition) at 1uM [%]
24 | Cc1ccc(S(=O)(=O)c2c(C)nn(-c3ccccc3)c2OC(=O)c2ccco2)cc1 | 5.81
25 | CCOC(=O)c1c(NC(=O)C(NCCN(C)C)c2ccccc2)sc2c1CCCC2 (stereo not drawn) | -77.2
26 | COc1ccccc1C(=O)Nc1c2c(nn1-c1cccc(C)c1C)CS(=O)C2 (stereo not drawn) | -3.22
27 | COc1cccc(CN(C)CC2CCCN(CCc3ccc(Cl)cc3)C2)c1OC (stereo not drawn) | -3.32
28 | CCCC(=O)Nn1cnc2c(c1=O)C1(CCCCC1)Cc1ccccc1-2 | 7.68
29 | Cn1c(CCN2CCCC2)nc2cc(NS(=O)(=O)c3ccc(Cl)cc3)ccc21 | -62
30 | Cc1ccc(CN2CCN(Cc3c(C)nn(C(C)C)c3C)CC2CCO)o1 (stereo not drawn) | 10.6
31 | COc1ccc(-n2cc(CNC3CCOCC3)c(-c3cccc(F)c3)n2)cc1 | -1.28
32 | OC(COc1ccccc1)Cn1c2ccccc2c2ccccc21 (stereo not drawn) | 8.25
33 | COc1ccccc1C(=O)Nc1nnc(S(=O)(=O)N2CCC(C)CC2)s1 | 12.4
34 | CN(C(=O)CSc1nnc(CNC(=O)c2ccccc2)o1)c1ccccc1 | 1.84
35 | O=c1c2cccc3c2c(nn1CN1CCOCC1)-c1ccccc1-3 | -15.3
36 | O=C(Nc1ccc(N2CCN(C(=O)c3cccs3)CC2)cc1)c1ccco1 | 17.4
37 | CC(C)n1cnc2c(NCc3ccccc3)nc(NCc3ccccc3)nc21 | 10.4
38 | Cc1nn2c(-c3ccc(Cl)cc3Cl)nnc2s1 | -0.908
39 | COc1ccc(CCN2CC(C(=O)N(C)Cc3ccccc3OC)CCC2=O)cc1 (stereo not drawn) | 26.7
40 | O=C(c1ccc(F)cc1)C1CCN(Cc2cn[nH]c2-c2ccc(F)cc2)CC1 | -78.9
41 | COc1ccc(CN2CCC(CO)(Cc3ccccc3)CC2)cc1Cn1cccn1 | -55.9
42 | Cc1cccc(OCC(=O)Nc2ccc3c(c2)nc(CN2CCCCC2)n3C)c1.Cl | -3.37
43 | N=C1/C(=C/c2ccc(OCc3ccccc3F)cc2)C(=O)N=C2SC(CC(=O)N3CCOCC3)=NN12 | 12.2
44 | Cc1ccc(C(=O)CN2C(=O)NC3(CCOc4ccccc43)C2=O)s1 (stereo not drawn) | 2.46
45 | Cc1[nH]nc(N)c1-c1ccc(Cl)cc1 | 3.97
